# A selection: hits, their analogues and other compounds. The true share with any hit is near 2.4%.
# Mito fusion act – blocks mitochondrial division or promotes mitochondrial fusion. S. cerevisiae fusion-defective mutant growth rescue, CellTiterGlo 48 h. Potency, µM (titrated, usually from 46.1 µM), for the others: top-dose growth rescue (activation), hits mostly activators. AID 485298. 320,000 tested, 0.23% active; further: % of control where 0% means no effect; nearly all actives have a fitted effect of over 45% in size
#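 Yeast fusion mutant, YPEG (non-fermentable carbon), compound, 48 h at 37C non-permissive; CellTiterGlo added, 10 min RT, luminescence read. Rescued growth = division inhibition.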
# aSyn yeast inh – rescues yeast growth from alpha-synuclein toxicity | Potency, µM (doses to about 46.1 µM), without a hit: at the highest dose growth rescue (activation), most hits filed as activators | Yeast expressing alpha-synuclein, growth rescue, BacTiter-Glo, 24 h | AID 652106 | 370,000 tested, 0.14% active; further: % of control where 0% means no effect; nearly all actives have a fitted effect of over 65% in size
#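 Readout is rescue of growth in alpha-synuclein-expressing yeast, so inhibitors of toxicity appear as activators. Growth after 24 hr at 30 deg C in galactose medium is quantified by luminescence.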
# FUS suppressor – rescues growth of FUS-expressing yeast. S. cerevisiae FUS-expressing, growth rescue, OD600, 24 h. Potency, µM (series often up to 76.6 µM), most hits filed as activators. 390,000 tested, 0.24% active. AID 1347120;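 further: plate controls were DMSO vehicle for no effect and reference control for full effect; nearly all actives have a fitted effect of over 55% in size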
#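 Toxicity suppression screen in FUS-yeast. Cells induced with 2% galactose, starting OD 0.005, treated 24hr at 30C with compounds at multiple final concentrations; growth by OD600.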
# AT treatment – potential ataxia-telangiectasia treatment | F2112 A-T fibroblasts, KAP-1 phosphorylation AlphaLISA; neocarzinostatin DNA damage 30 min before lysis | Potency, µM (highest dose often 57.5 µM), for the others: top-dose activation, actives largely listed as activators | 320,000 tested, 0.19% active | AID 485349; further: % of control where 0% means no effect; nearly all actives have a fitted effect of over 45% in size
#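 ATM-like activity read as KAP-1 phosphorylation via AlphaLISA donor/acceptor antibody pairs after lysis and 6 hr at 25C. Cells were ATM-null patient fibroblasts (F2112, hTERT), dosed 60 min, then exposed to the DSB inducer NCS for 30 min.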
# Abeta yeast res – A-beta toxicity reversal in yeast | yeast expressing A-beta42, growth rescue, OD600, 48 h; response scale: 0% DMSO, 100% iron-clioquinol control | Potency, µM (highest dose often 46.1 µM), usual class: activators | 410,000 tested, 0.063% active | AID 1347071; further: nearly all actives have a fitted effect of over 55% in size
#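 Yeast growth medium received pinned compounds, then yeast cells expressing toxic A-beta were added; plates incubated at 30 C for 48 hr. Growth read as absorbance at 600 nm, normalized to DMSO and equimolar FeCl3 plus clioquinol controls.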
# TDP43 rescue – rescues yeast growth from TDP-43 toxicity; TDP-43 expressing yeast growth rescue, BacTiter-Glo, 24 h; Potency, µM (titrated, usually from 46.1 µM), for the others: at the highest dose growth rescue (activation), usual class: activators; 410,000 tested, 1.8% active; further: % of control where 0% means no effect; nearly all actives have a fitted effect of over 50% in size
#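 Galactose-induced TDP-43 yeast, OD600=0.02, compound pinned; 24 hr, 30 deg C; BacTiter-Glo luminescence for growth. Inhibitors of TDP-43 toxicity read as activators.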
# * hit, by the source's call; i = inactive; ? = inconclusive; nt = no result given; [ ] = dose if it differs, or a comment. The call rests on the fitted dose curve; in most records, active means well fitted curve in the direction sought with a large enough effect; inconclusive means small, poorly fitted or top-dose-only effect, or another doubt; inactive means no such curve, though single readings can be large; an effect the other way counts as inactive or inconclusive. Potency means the concentration at half of the fitted maximal effect.
SMILES,Mito fusion act,aSyn yeast inh,FUS suppressor,AT treatment,Abeta yeast res,TDP43 rescue
O=S1(=O)CC2c3ccc(F)cc3CN2CN1CCc1ccccc1 (stereo not drawn),nt,nt,i,nt,nt,nt
CCc1c(C)nc2nncn2c1Nc1ccc(Cl)cc1,nt,nt,i,nt,i,?
COC(=O)N1C(=O)[C@](CC(C)C)(c2ccccc2)N1C(=O)OC,1%,0%,i,17%,i,?
O=C(NCc1ccccc1Cl)c1cnc2n(c1=O)CCS2,0%,-2%,i,7%,i,?
Cc1nn(-c2ccccc2)c2sc(-c3n[nH]c(=S)o3)cc12,17%,-43%,7.1µM*,2%,i,?
Cc1cc2occ(CC(=O)N(C)CC(=O)Nc3ccccc3C(F)(F)F)c2cc1C,3%,2%,i,5%,i,20µM*
CC(=O)c1cc(-c2ccccc2-c2ccccc2)c(=O)n2c1CCC2,nt,nt,i,nt,nt,nt
CCN(CC)C(=O)CN1C(=O)/C(=C/c2ccccc2)SC1=S,-6%,2%,i,6%,i,-3%
O=C(Nc1nnc2n1CCS2)c1ccccc1C(F)(F)F,nt,-1%,i,nt,i,11%
O=C(O)c1ccc(N2CCN(C(c3ccccc3)c3ccccc3)CC2)c([N+](=O)[O-])c1,2%,-5%,i,-4%,i,11µM*
Cn1cccc1CNC(=O)Nc1ccccc1,-4%,0%,22µM*,4%,i,-13%
Cn1cnnc1SCC(=O)Nc1sc2c(c1C(N)=O)CCC2,-1%,2%,7.1µM*,0%,i,0%
CC(=O)c1cccc(Nc2nc(-c3ccccc3)cs2)c1,1%,-7%,i,6%,?,27%
Cn1cc(C(=O)N/N=C/c2ccc3c(c2)OCO3)c2ccccc21,0%,6%,i,22µM*,i,-18%[1.82 µM]
FC(F)(F)c1ccccc1Cc1c(C2CCCCC2)nc2ccc(Br)cn12,nt,-39%,i,nt,i,?
O=C1C=C(c2ccc3c(c2)OCO3)C[C@@H](c2ccc(F)cc2)C1,3%,2%,i,-3%,i,?
C/C(=N\Nc1nc2c(s1)CCCC2)c1ccccc1,-10%,7%,?,1%,i,20µM*
COC(=O)C1=C(C(=O)OC)SC(=C2C(=S)C(C)(C)N(C(=O)C3CC3)c3ccccc32)S1,6%,25%,i,-6%,i,2.2µM*
COc1cccc(C(=O)Nc2cccc(-c3ccccc3)c2)c1,7%,-1%,i,6%,i,18µM*
C=CCN=Cc1sc2ccc(OCC)cc2c1O,0%,nt,nt,-3%,nt,nt
O=c1oc2cc(Br)ccc2n1CSC1=NCCS1,14%,-8%,i,3%,i,13µM*
COC(=O)[C@]12C[C@H](CC(=O)NCCc3ccccc3OC)C(=O)N(Cc3cccc4ccccc34)C1=C[C@H](C(C)(C)C)O[C@@H]2C,nt,nt,14µM*,nt,nt,nt
CCOC(=O)C1CCCN(S(=O)(=O)c2cc(-c3cc(C)no3)ccc2C)C1 (stereo not drawn),nt,nt,?,nt,i,35µM*
Cc1ccnc(Nc2nc(-c3ccc(O)cc3O)cs2)c1,-6%,10%,i,2%,i,16µM*
COc1ccc(Cl)cc1NC(=S)NCc1ccccn1,-6%,5%,nt,4%,i,22%
SMILES,Mito fusion act,aSyn yeast inh,FUS suppressor,AT treatment,Abeta yeast res,TDP43 rescue
Cc1cc(NC(c2cccnc2)c2ccc3cccnc3c2O)no1 (stereo not drawn),6%,14%,i,-5%,i,2%
COc1ccc(C(C)(NC(C)=O)c2nc(-c3ccc(F)c(Cl)c3)cs2)cc1 (stereo not drawn),nt,7%,?,nt,i,35µM*
COc1cc2sc(-c3ccccc3OC)c(-c3ccc(O)cc3)c2cc1OC,nt,-1%,i,1%,i,16µM*
COC(CNC(=O)[C@H](Cc1ccccc1)NC(C)(C)C(=O)NC1CCCCC1)OC,nt,nt,i,nt,nt,nt
CCOC(=O)C1CCN(S(=O)(=O)c2cc(-c3onc(C)c3C)ccc2OC)CC1,nt,nt,?,nt,i,25µM*
COc1cccc(OC)c1NC(=O)OCCN1CCCC12CCC(c1ccccc1)CC2 (stereo not drawn),nt,nt,i,nt,nt,nt
OC(c1cc(C(F)(F)F)nc2c(C(F)(F)F)cccc12)C1CCCCN1 (stereo not drawn),-30%,-3%,i,-8%,i,3%
CNC(=O)c1ccccc1Nc1ccc(SC(F)F)cc1,10%,-29%,i,7%,i,22µM*
CCOc1ccccc1NC(=O)Nc1nnc(N(C)Cc2ccccc2)s1,nt,nt,i,nt,i,22%
CN(C(=O)CCn1nnc(-c2cccs2)n1)C1CCCCC1,nt,nt,i,nt,nt,nt
CSc1ccc(/C=C/C(=O)c2ccc(O)cc2)cc1,29%,-11%,i,-2%,?,14µM*
COC(=O)C1=C(C)N(Cc2ccccc2)C(=S)N[C@H]1c1ccc(Br)cc1,?,4%,?,8%,i,16µM*
CC(C)(C)OC(=O)NCCc1nnc(SCc2ccc(Cl)cc2)o1,7%,10%,?,1%,i,18µM*
CC(C)c1cnc2c(c1SCC(=O)Nc1ccc(OC(F)(F)F)cc1)c(=O)n(C)c(=O)n2C,nt,nt,i,nt,i,18%
Cc1ccc(-c2nc3cc(N)ccc3o2)cc1,12%,-2%,i,5%,i,0%
Cc1cccc(N2C(S)=C(C#N)C(=O)NC23CCCCC3)c1,5%,8%,nt,-3%,i,-25%
Cc1cc(/C=C/C(=O)O)c(C)n1-c1ccc(Cl)cc1,-3%,10µM*,i,0%,i,?
COc1ccc(OC)c(CCNC(=O)CCn2c(=O)c3cccn3c3cccnc32)c1,nt,nt,i,nt,i,14%
COc1ccc(NC(=O)Nc2ccccc2SC)c(OC)c1,-7%,0%,i,-6%,i,-11%
O=C(Nc1ccc(Nc2ccccc2)cc1)C(Cl)(Cl)Cl,?,1%,nt,-2%,i,35µM*

# High-throughput results (PubChem)
